Experimental findings from publication PMC11006913 are described below.

Substitutions are numbered along the chain they refer to.

Common to all, as to experiment: PBM; 200 nM protein, PBS
Holding throughout (details): dsDNA, one strand shown

Experiment [1] concerns the target T1, SIX6 (Homo sapiens, UniProt O95475 114-200, L167I).
T1 sequence: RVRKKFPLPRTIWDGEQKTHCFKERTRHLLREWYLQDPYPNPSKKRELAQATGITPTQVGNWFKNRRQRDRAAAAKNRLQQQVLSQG

The target in experiment [2] is T2, SIX6 (Homo sapiens, UniProt O95475 114-200, L143V).
T2 sequence: T1 sequence with L30V, I54L

The target in experiment [3] is T3, SIX6 (Homo sapiens, UniProt O95475 114-200, H141N).
T3 sequence: T1 sequence with H28N, I54L

In experiment [4] the target is T4, SIX6 (Homo sapiens, UniProt O95475 114-200, T165P).
T4 sequence: T1 sequence with T52P, I54L

Experiment [5] addresses T5, SIX6 (Homo sapiens, UniProt O95475 114-200, L167M).
T5 sequence: T1 sequence with I54M

In experiment [6] the target is T6, SIX6 (Homo sapiens, UniProt O95475 114-200, L143M).
T6 sequence: T1 sequence with L30M, I54L

Experiment [7] concerns the target T7, SIX6 (Homo sapiens, UniProt O95475 114-200, L143I).
T7 sequence: T1 sequence with L30I, I54L

Experiment [8] concerns the target T8, SIX6 (Homo sapiens, UniProt O95475 114-200, T165G).
T8 sequence: T1 sequence with T52G, I54L

The target in experiment [9] is T9, SIX6 (Homo sapiens, UniProt O95475 114-200, T139Q).
T9 sequence: T1 sequence with T26Q, I54L

For experiment [10], the target named is T10, SIX6 (Homo sapiens, UniProt O95475 114-200, T165A).
T10 sequence: T1 sequence with T52A, I54L

The target of experiment [11] is T11, SIX6 (Homo sapiens, UniProt O95475 114-200, L167V).
T11 sequence: T1 sequence with I54V

In experiment [12] the target is T12, SIX6 (Homo sapiens, UniProt O95475 114-200).
T12 sequence: T1 sequence with I54L

The target in experiment [13] is T13, SIX6 (Homo sapiens, UniProt O95475 114-200, T165I).
T13 sequence: T1 sequence with T52I, I54L

In experiment [14] the target is NKX3-2 (Homo sapiens, UniProt P78367 192-278, P234S).
Sequence of NKX3-2 (Homo sapiens, UniProt P78367 192-278, P234S) (P78367 192-278 P234S): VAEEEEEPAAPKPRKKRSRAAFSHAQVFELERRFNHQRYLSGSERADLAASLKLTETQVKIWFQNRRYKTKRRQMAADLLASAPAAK
Experiment [15] concerns the target NKX3-2 (Homo sapiens, UniProt P78367 192-278).

Sequence of NKX3-2 (Homo sapiens, UniProt P78367 192-278) (P78367 192-278): as the sequence (P78367 192-278 P234S) above, with S43P counted along it

For CGGCCCAA, the binding signal in experiment [1] is 9.05 upbm affinity estimate (log intensity, higher = more binding, comparable within an allelic series); in experiment [2] it was 8.91 upbm affinity estimate (log intensity, higher = more binding, comparable within an allelic series); in experiment [3], 9.04 upbm affinity estimate (log intensity, higher = more binding, comparable within an allelic series); in experiment [4], 8.99 upbm affinity estimate (log intensity, higher = more binding, comparable within an allelic series); in [5], 9.02 upbm affinity estimate (log intensity, higher = more binding, comparable within an allelic series); in experiment [6], 8.96 upbm affinity estimate (log intensity, higher = more binding, comparable within an allelic series). Moreover, the binding signal was 8.94 upbm affinity estimate (log intensity, higher = more binding, comparable within an allelic series) in [7]; 9.03 upbm affinity estimate (log intensity, higher = more binding, comparable within an allelic series) in [8]; 9.14 upbm affinity estimate (log intensity, higher = more binding, comparable within an allelic series) in experiment [9]; 8.99 upbm affinity estimate (log intensity, higher = more binding, comparable within an allelic series) in [10]; 8.99 upbm affinity estimate (log intensity, higher = more binding, comparable within an allelic series) in [11]; 8.99 upbm affinity estimate (log intensity, higher = more binding, comparable within an allelic series) in experiment [12]. In addition, the binding signal in experiment [13] is 9.03 upbm affinity estimate (log intensity, higher = more binding, comparable within an allelic series).
Consider ATACGATA, for which the binding signal is 11.1 upbm affinity estimate (log intensity, higher = more binding, comparable within an allelic series) in experiment [1]; 10.4 upbm affinity estimate (log intensity, higher = more binding, comparable within an allelic series) in experiment [2]; 11 upbm affinity estimate (log intensity, higher = more binding, comparable within an allelic series) in [3]; 9.94 upbm affinity estimate (log intensity, higher = more binding, comparable within an allelic series) in experiment [4]; 10.6 upbm affinity estimate (log intensity, higher = more binding, comparable within an allelic series) in [5]; 10.9 upbm affinity estimate (log intensity, higher = more binding, comparable within an allelic series) in experiment [6]. Moreover, the binding signal in experiment [7] was 10.4 upbm affinity estimate (log intensity, higher = more binding, comparable within an allelic series); in experiment [8] it was 11.2 upbm affinity estimate (log intensity, higher = more binding, comparable within an allelic series); in experiment [9] it was 11.2 upbm affinity estimate (log intensity, higher = more binding, comparable within an allelic series); in [10], 11 upbm affinity estimate (log intensity, higher = more binding, comparable within an allelic series); in [11] it was 10.9 upbm affinity estimate (log intensity, higher = more binding, comparable within an allelic series); in experiment [12] it was 10.9 upbm affinity estimate (log intensity, higher = more binding, comparable within an allelic series). In addition, in experiment [13], the binding signal was 10.8 upbm affinity estimate (log intensity, higher = more binding, comparable within an allelic series).
For AAGGCCGC, the binding signal is 8.93 upbm affinity estimate (log intensity, higher = more binding, comparable within an allelic series) in [1]; 8.99 upbm affinity estimate (log intensity, higher = more binding, comparable within an allelic series) in experiment [2]; 8.93 upbm affinity estimate (log intensity, higher = more binding, comparable within an allelic series) in experiment [3]; 8.98 upbm affinity estimate (log intensity, higher = more binding, comparable within an allelic series) in [4]; 8.92 upbm affinity estimate (log intensity, higher = more binding, comparable within an allelic series) in experiment [5]; 8.92 upbm affinity estimate (log intensity, higher = more binding, comparable within an allelic series) in experiment [6]. For the same sequence, the binding signal is 8.97 upbm affinity estimate (log intensity, higher = more binding, comparable within an allelic series) in [7]; 8.93 upbm affinity estimate (log intensity, higher = more binding, comparable within an allelic series) in experiment [8]; 8.96 upbm affinity estimate (log intensity, higher = more binding, comparable within an allelic series) in [9]; 8.9 upbm affinity estimate (log intensity, higher = more binding, comparable within an allelic series) in [10]; 8.89 upbm affinity estimate (log intensity, higher = more binding, comparable within an allelic series) in experiment [11]; 8.92 upbm affinity estimate (log intensity, higher = more binding, comparable within an allelic series) in experiment [12]. Further, the binding signal was 8.95 upbm affinity estimate (log intensity, higher = more binding, comparable within an allelic series) in experiment [13]; 10.5 upbm affinity estimate (log intensity, higher = more binding, comparable within an allelic series) in experiment [14]; 10.6 upbm affinity estimate (log intensity, higher = more binding, comparable within an allelic series) in experiment [15].
On to GCAGCCGC, for which the binding signal was 8.93 upbm affinity estimate (log intensity, higher = more binding, comparable within an allelic series) in experiment [1]; 8.9 upbm affinity estimate (log intensity, higher = more binding, comparable within an allelic series) in experiment [2]; 8.98 upbm affinity estimate (log intensity, higher = more binding, comparable within an allelic series) in experiment [3]; 8.93 upbm affinity estimate (log intensity, higher = more binding, comparable within an allelic series) in experiment [4]; 9.02 upbm affinity estimate (log intensity, higher = more binding, comparable within an allelic series) in [5]; 8.94 upbm affinity estimate (log intensity, higher = more binding, comparable within an allelic series) in [6]. Further, the binding signal in experiment [7] was 8.95 upbm affinity estimate (log intensity, higher = more binding, comparable within an allelic series); in [8], 8.95 upbm affinity estimate (log intensity, higher = more binding, comparable within an allelic series); in experiment [9] it was 9.01 upbm affinity estimate (log intensity, higher = more binding, comparable within an allelic series); in experiment [10] it was 9.01 upbm affinity estimate (log intensity, higher = more binding, comparable within an allelic series); in [11] it was 8.97 upbm affinity estimate (log intensity, higher = more binding, comparable within an allelic series); in experiment [12], 8.98 upbm affinity estimate (log intensity, higher = more binding, comparable within an allelic series). The binding signal in experiment [13] was 9.03 upbm affinity estimate (log intensity, higher = more binding, comparable within an allelic series).
Consider CAGCTGGC, for which the binding signal in experiment [1] was 8.7 upbm affinity estimate (log intensity, higher = more binding, comparable within an allelic series); in experiment [2], 8.78 upbm affinity estimate (log intensity, higher = more binding, comparable within an allelic series); in [3] it was 8.72 upbm affinity estimate (log intensity, higher = more binding, comparable within an allelic series); in experiment [4], 8.91 upbm affinity estimate (log intensity, higher = more binding, comparable within an allelic series); in experiment [5] it was 8.72 upbm affinity estimate (log intensity, higher = more binding, comparable within an allelic series); in [6], 8.61 upbm affinity estimate (log intensity, higher = more binding, comparable within an allelic series). Besides, the binding signal in experiment [7] was 8.88 upbm affinity estimate (log intensity, higher = more binding, comparable within an allelic series); in experiment [8] it was 8.8 upbm affinity estimate (log intensity, higher = more binding, comparable within an allelic series); in [9], 8.91 upbm affinity estimate (log intensity, higher = more binding, comparable within an allelic series); in [10], 8.79 upbm affinity estimate (log intensity, higher = more binding, comparable within an allelic series); in experiment [11], 8.84 upbm affinity estimate (log intensity, higher = more binding, comparable within an allelic series); in experiment [12], 8.73 upbm affinity estimate (log intensity, higher = more binding, comparable within an allelic series). In [13], the binding signal was 8.69 upbm affinity estimate (log intensity, higher = more binding, comparable within an allelic series).
